L3MBTL1 inh = qHTS Assay for the Inhibitors of L3MBTL1. 0.66% of 230,000 active. Potency, µM (highest dose often 57.1 µM), without a hit: at the highest dose activity, negative = inhibition, actives largely listed as inhibitors. AlphaScreen L3MBTL1–H3K9me1 peptide binding. Lethal(3)malignant brain tumor-like protein 1 (Homo sapiens), Q9Y468; note: % is set by controls: 0 for no effect and ±100 for the full control effect; nearly all actives have a fitted effect of over 60% in size
Target sequence (Q9Y468 whole entry, looked up): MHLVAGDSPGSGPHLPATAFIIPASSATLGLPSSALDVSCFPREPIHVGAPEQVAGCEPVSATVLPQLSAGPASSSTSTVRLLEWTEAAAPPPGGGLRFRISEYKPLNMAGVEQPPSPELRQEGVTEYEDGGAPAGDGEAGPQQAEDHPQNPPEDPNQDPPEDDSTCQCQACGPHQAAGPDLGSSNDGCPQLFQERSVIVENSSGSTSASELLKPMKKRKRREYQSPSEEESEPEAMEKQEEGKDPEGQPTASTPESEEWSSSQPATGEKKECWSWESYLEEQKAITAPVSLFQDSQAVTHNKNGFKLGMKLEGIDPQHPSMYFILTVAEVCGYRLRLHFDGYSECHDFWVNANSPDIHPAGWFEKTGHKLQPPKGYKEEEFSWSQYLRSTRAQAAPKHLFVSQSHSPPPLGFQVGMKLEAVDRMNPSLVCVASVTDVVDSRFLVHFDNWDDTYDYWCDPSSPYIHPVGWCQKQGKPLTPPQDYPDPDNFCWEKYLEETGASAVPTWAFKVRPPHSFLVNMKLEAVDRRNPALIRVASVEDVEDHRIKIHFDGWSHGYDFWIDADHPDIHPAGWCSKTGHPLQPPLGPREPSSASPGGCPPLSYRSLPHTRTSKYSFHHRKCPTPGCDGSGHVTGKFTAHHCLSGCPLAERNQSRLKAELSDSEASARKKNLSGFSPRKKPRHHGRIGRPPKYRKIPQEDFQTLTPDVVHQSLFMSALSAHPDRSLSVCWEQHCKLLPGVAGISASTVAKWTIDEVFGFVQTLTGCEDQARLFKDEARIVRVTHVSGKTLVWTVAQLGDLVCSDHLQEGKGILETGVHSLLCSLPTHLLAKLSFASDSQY
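AlphaScreen assay: L3MBTL1 (50 nM final) was preincubated 30 min at room temperature with biotinylated H3(1-15)K9me1 peptide (75 nM final), then 30 min with library compounds; streptavidin donor and nickel chelate acceptor beads (10 ug/mL final) added, 30 min dark.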
HP1b chromo inh = HTS for Inhibitors of HP1-beta Chromodomain Interactions with Methylated Histone Tails. 0.56% of 390,000 active. Potency, µM (titrated, usually from 114 µM), for inactives: top-dose activity change, negative = inhibition, most hits filed as inhibitors. Chromobox protein homolog 1 (Homo sapiens), P83916. AlphaScreen HP1-beta / biotin-H3K9me3 peptide binding. AID 540317, 2011; note: nearly all actives have a fitted effect of over 70% in size
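Compound inhibition of the preformed complex between 50 nM HP1-beta and 50 nM biotinylated H3K9me3 peptide was read by AlphaScreen. Buffer was PBS pH 7.4 with 0.01% Tween-20. Incubations ran 30 min at room temperature, with 10 ug/mL donor/acceptor beads.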
JMJD2A Tudor inh = qHTS Assay for Inhibitors of JMJD2A-Tudor Domain; AlphaScreen JMJD2A-Tudor / H3K4me3 peptide binding; 4.4% of 390,000 active; Potency, µM (top dose mostly 114 µM), inactives show at the highest dose activity change, negative = inhibition, hits mostly inhibitors; Lysine-specific demethylase 4A (Homo sapiens), O75164; note: % is set by controls: 0 for no effect and ±100 for the full control effect; nearly all actives have a fitted effect of over 50% in size
BAZ2B block = qHTS Assay for Inhibitors of BAZ2B. Bromodomain adjacent to zinc finger domain protein 2B (Homo sapiens), Q9UIF8. AlphaScreen BAZ2B-H3K14Ac peptide displacement. Potency, µM (series often up to 114 µM), for inactives: at the top dose activity change, negative = inhibition, actives largely listed as inhibitors. 4.4% of 360,000 active; note: % is set by controls: 0 for no effect and ±100 for the full control effect; nearly all actives have a fitted effect of over 60% in size
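AlphaScreen luminescence quantifies BAZ2B engagement of H3K14Ac peptide; the protein and biotinylated peptide are both at 50 nM final, buffer PBS pH 7.4 with 0.01% Tween-20, all steps at room temperature.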
Sfp PPTase inh = qHTS Assay for Inhibitors of Bacillus subtilis Sfp phosphopantetheinyl transferase (PPTase). Biochemical Sfp PPTase activity, qHTS. Potency, µM, without a hit: largest response in the series, negative = inhibition, hits mostly inhibitors. 3.5% of 310,000 active;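 note: the enzyme is Sfp with the accession as filed and its product quenches rhodamine fluorescence; 0% = enzyme reaction without inhibitor and -100% = no enzyme wells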
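Sfp 15 nM + cpd, 15 min RT; start w/ rhodamine-CoA 5 uM, BHQ-2-YbbR 12.5 uM (final); 50 mM Hepes pH 7.6, 10 mM MgCl2, 0.01% NP-40, 0.01% BSA; read 525/598 nm at 0 and 30 min.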
G9a inh = qHTS Assay for Inhibitors of Histone Lysine Methyltransferase G9a | Potency, µM (titrated, usually from 102 µM), without a hit: top-dose activity, negative = inhibition, most hits filed as inhibitors | Histone-lysine N-methyltransferase EHMT2 (Homo sapiens), Q96KQ7 | 8.8% of 350,000 active | G9a H3K9 monomethylation, AlphaScreen, 2 h; note: % is set by controls: 0 for no effect and ±100 for the full control effect; nearly all actives have a fitted effect of over 75% in size
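Step 1: enzyme (final 20 nM) with compound, 15 min RT. Step 2: substrate peptide 500 nM and SAM 20 uM, 2 h RT. Step 3: anti-H3K9me1 antibody and AlphaScreen beads, 10 min, then plate read.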
An asterisk follows results filed as active; ? = inconclusive; nt = no result shown; [ ] = another dose, or the depositor's remark. This is a sample that favours compounds with a hit; in the whole collection about 12% have one here. Calls come from the whole dose curve; as a rule, active = well fitted curve in the direction sought with a large enough effect; inconclusive = small, poorly fitted or top-dose-only effect, or another doubt; inactive = no such curve, though single readings can be large; an effect the other way counts as inactive or inconclusive. Potency is the fitted concentration of half-maximal effect.

SMILES	L3MBTL1 inh	HP1b chromo inh	JMJD2A Tudor inh	BAZ2B block	Sfp PPTase inh	G9a inh
CCOC(=O)c1c(-c2ccc(C)s2)csc1N	-9.5%[2.29 µM]	?	?	?	11.2µM*	?
Cc1ccc(N2NC(=O)/C(=C\c3cc4c(cc3[N+](=O)[O-])OCO4)C2=O)cc1C	-15.3%	?	?	44.7µM*	-16.8%	25.1µM*
CC[C@]12c3[nH]c4cc(-c5ccco5)ccc4c3CCN1C(=O)[C@@H](CC(=O)NCCCN(C)C)C[C@@H]2C(=O)N1CCN(C(=O)c2ccco2)CC1	-3.1%	16.8%	-30.2%	nt	nt	nt
Cc1ccc(COc2ccc(-c3nnco3)cc2)cc1	nt	29.4%	0.0%	8.0%	5.0%	14.8%
Oc1cccc(Nc2c3ccccc3nc3ccccc23)c1	nt	-7.5%	?	?	-16.2%	39.8µM*
Cc1[nH]n(-c2ccccc2)c(=O)c1C=NCCc1ccccc1	-6.2%	-0.1%	-18.4%	-20.1%	11.8%	-6.6%
O=S(OCCN1CCOCC1)C(c1ccccc1)c1ccccc1 (stereo not drawn)	nt	28.6%	0.7%	nt	nt	nt
CC(=O)c1cccc(OCC(O)CN2CCN(C(=O)c3ccco3)CC2)c1 (stereo not drawn)	nt	?	1.41µM*	70.8µM*	-11.3%	?
CN(Cc1ccccc1)S(=O)(=O)c1ccc(NC(=O)c2ccccc2C(=O)O)cc1	nt	38.1%	3.0%	nt	nt	nt
CN(C)c1ccc(C(=O)OCC(=O)Nc2ccc(S(N)(=O)=O)cc2)cc1	3.5%	?	56.2µM*	nt	10.9%	?
O=C(Nc1cccc(O)c1)c1noc2c1CCCCC2	nt	11.4%	-16.3%	8.2%	6.9%	14.9%[59 µM]
Cn1c(-c2sc3ccccc3c2Cl)n[nH]c1=S	nt	-27.5%	22.4µM*	-11.7%	-17.5%	?
CCOc1ccc(S(=O)(=O)N2CCCC(C(=O)Nc3ccccc3)C2)cc1 (stereo not drawn)	nt	-6.5%	4.2%	13.1%	21.1%	-4.1%
Cc1[nH]c2ccc(C(=O)O)cc2c1C	nt	14.8%	-12.8%	?	-10.6%	-33.7%
COCCCNC(=O)Cn1cc(C(C)=O)c2ccccc21	8.1%	11.7%	-10.8%	5.5%	15.5%	-3.8%
CSc1nn(Cc2ccc(C)cc2)c(N)c1S(=O)(=O)c1ccccc1	nt	4.0%	-23.9%	-6.8%	nt	7.9%[59 µM]
COc1ccc(CCNC(=O)CCCC(=O)n2nc(C)c3ccccc32)cc1OC	nt	29.9%	-16.5%	-10.2%[57.1 µM]	-13.0%	79.4µM*
NC(=O)CC(NC(=S)NCc1ccccc1)C(=O)O (stereo not drawn)	nt	3.1%	-20.0%	-5.5%	?	70.8µM*
CC(C)CC(=O)c1c[nH]c(C(=O)NCc2cccs2)c1	nt	11.4%	-6.6%	-3.5%	12.2%	0.224µM*
COC(=O)C1CCN(C(=O)COC(=O)c2ccc3[nH]c4c(c3c2)CCCC4)CC1	-6.7%	?	?	?	nt	50.1µM*
CN(C)CCCN(C(=O)c1cc(-c2cccs2)nc2ccccc12)c1nc2ccc(F)cc2s1	nt	42.6%	?	?	50.1µM*	?
Fc1ccc2c(c1)C(c1ccc(N3CCOCC3)cc1)=NNC(c1cccs1)=N2	-28.3%	-36.9%	25.1µM*	35.5µM*	9.5%	20µM*
CN(C(=O)c1ccno1)c1nnc(-c2ccccn2)s1	-1.4%	49.4%	?	50.1µM*	16.6%	?
CN(C)C=NC1=NN(c2cccc(C(F)(F)F)c2)CC1	-11.6%	-12.7%	?	?	5.6%	2.24µM*
COc1cc(C(=O)N2CCCN(C)CC2)cc(OC)c1C	nt	23.4%	-19.9%	0.3%	0.7%	?
SMILES	L3MBTL1 inh	HP1b chromo inh	JMJD2A Tudor inh	BAZ2B block	Sfp PPTase inh	G9a inh
CCOc1ccc(CNc2ccc(N3CCOCC3)c(C(=O)O)c2)cc1	-4.2%	1.8%	4.2%	8.9%	2.3%	?
CC1CC(C)(C)NC(=S)N1CCCC(=O)NCCc1ccc(Cl)cc1 (stereo not drawn)	6.9%	33.7%	-8.8%	-14.5%	0.7%	-27.8%
Cc1[nH]nc2c1C(c1ccc(-c3ccccc3C#N)o1)C(C#N)=C(N)O2 (stereo not drawn)	-9.0%	6.7%	?	-34.8%	22.4µM*	20µM*
COc1ccc(-c2nc3cc(C(C)C)ccc3o2)cc1NC(=O)c1ccc(C)c(Cl)c1	nt	49.8%	3.8%	2.7%	nt	16.2%[59 µM]
CCOC(=O)/C(=N\Nc1ccccc1Cl)N(C)C1CCCCC1	nt	13.0%	-30.1%	-30.2%	-11.5%	10µM*
O=C1CC(C(=O)N2CCc3ccccc32)CN1c1ccccc1 (stereo not drawn)	nt	22.7%	-6.9%	6.6%	21.8%	17.0%
CCOc1ccc(N=C(/C(C(=O)C(=O)N2CCOCC2)=C(/O)c2ccccc2)c2ccccc2)cc1	9.1%	65.3%	-14.0%	?	-0.3%	nt
CC1(C)CC2/C(CO)=C/C=C/[C@](C)(O)CC[C@]21O (stereo partly drawn)	nt	nt	nt	nt	8.0%	nt
CCOc1ccc(NC(=O)c2sc3nc(N4CCOCC4)c4c(c3c2N)CC(C)(C)OC4)cc1	nt	25.2%	10.1%	-2.6%	-15.1%	79.4µM*
O=C(COC(=O)CN1C(=O)C2CCCCC2C1=O)Nc1c(Cl)cccc1Cl (stereo not drawn)	1.2%	44.7%	4.0%	5.1%	nt	2.3%[12.7 µM]
CCC(C(=O)O)n1ccc2cc(S(=O)(=O)N3CCCCC3)ccc21 (stereo not drawn)	nt	19.1%	-16.4%	0.0%	nt	5.6%[59 µM]
O=C(/C=C/c1ccc(F)cc1)NC(=S)N1CCCCC1c1cccnc1 (stereo not drawn)	nt	-7.3%	?	-20.1%	50.1µM*	?
